Many of the other results were omitted from the sample, so the strongest signals are more common in it than they were.
Tests used:
Test in all cases: glycan array binding signal (z-score within array); higher = stronger binding
Conditions in all cases: glycan notation: IUPAC condensed, linker removed
[1] = target: Fuc(a1-2)Gal(b1-4)GlcNAc(b1-6)GalNAc
Outline: (§1)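 Glycan array binding is given as a within-array Z-score, which can be read as non-binding when negative. The arrays, 3228 of them, came from the Consortium for Functional Glycomics database and were retained only where the protein sequence was available. Z-scores were averaged across arrays of the same protein sequence at different concentrations or buffers and across linkers.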

[2] = target: Fuc(a1-2)Gal(b1-4)[Fuc(a1-3)]GlcNAc(b1-2)[Fuc(a1-2)Gal(b1-4)[Fuc(a1-3)]GlcNAc(b1-4)]Man(a1-3)[Fuc(a1-2)Gal(b1-4)[Fuc(a1-3)]GlcNAc(b1-2)Man(a1-6)]Man(b1-4)GlcNAc(b1-4)GlcNAc
Outline: as §1

[3] = target: Fuc(a1-2)[Gal(a1-3)]Gal(b1-4)GlcNAc(b1-3)[Fuc(a1-2)[Gal(a1-3)]Gal(b1-4)GlcNAc(b1-6)]GalNAc
Outline: as §1

[4] = target: Fuc(a1-2)[Gal(a1-4)]Gal(b1-4)GlcNAc
Outline: as §1

[5] = target: Fuc(a1-2)[GalNAc(a1-3)]Gal
Outline: as §1

[6] = target: Fuc(a1-2)[GalNAc(a1-3)]Gal(b1-3)GalNAc(a1-3)[Fuc(a1-2)]Gal(b1-4)GlcNAc
Outline: as §1

[7] = target: Fuc(a1-2)[GalNAc(a1-3)]Gal(b1-4)GlcNAc(b1-3)Gal(b1-4)GlcNAc
Outline: as §1

[8] = target: Fuc(a1-2)[GalNAc(a1-4)]Gal(b1-4)GlcNAc
Outline: as §1

[9] = target: Fuc(a1-2)[GalNAc(b1-3)]Gal
Outline: as §1

[10] = target: Fuc(a1-3)[Gal(b1-4)]GlcNAc
Outline: as §1

[11] = target: Fuc(a1-3)[Gal(b1-4)]GlcNAc(b1-3)Gal(b1-3)[Fuc(a1-4)]GlcNAc
Outline: as §1

[12] = target: Fuc(a1-3)[GalNAc(b1-4)]GlcNAc
Outline: as §1

[13] = target: Gal(b1-3)GalNAc(b1-3)Gal
Outline: as §1

[14] = target: Gal(b1-3)[Fuc(a1-4)]GlcNAc
Outline: as §1

[15] = target: Gal(b1-3)[Fuc(a1-4)]GlcNAc(b1-2)Man
Outline: as §1

[16] = target: Gal(b1-4)GlcNAc(b1-2)[Gal(b1-4)GlcNAc(b1-6)]Man(a1-6)[GlcNAc(b1-4)][Gal(b1-4)GlcNAc(b1-2)Man(a1-3)]Man(b1-4)GlcNAc(b1-4)GlcNAc
Outline: as §1

[17] = target: Gal(b1-4)GlcNAc(b1-3)Gal(b1-4)GlcNAc(b1-2)Man(a1-3)[Gal(b1-4)GlcNAc(b1-3)Gal(b1-4)GlcNAc(b1-2)Man(a1-6)]Man(b1-4)GlcNAc(b1-4)GlcNAc
Outline: as §1

[18] = target: Gal(b1-4)GlcNAc(b1-3)Gal(b1-4)GlcNAc(b1-3)Gal(b1-4)GlcNAc(b1-2)Man(a1-3)[Gal(b1-4)GlcNAc(b1-3)Gal(b1-4)GlcNAc(b1-3)Gal(b1-4)GlcNAc(b1-2)Man(a1-6)]Man(b1-4)GlcNAc(b1-4)GlcNAc
Outline: as §1

[19] = target: Gal(b1-4)GlcNAc(b1-3)Gal(b1-4)GlcNAc(b1-3)Gal(b1-4)GlcNAc(b1-2)[Gal(b1-4)GlcNAc(b1-3)Gal(b1-4)GlcNAc(b1-3)Gal(b1-4)GlcNAc(b1-6)]Man(a1-6)[Gal(b1-4)GlcNAc(b1-3)Gal(b1-4)GlcNAc(b1-3)Gal(b1-4)GlcNAc(b1-2)Man(a1-3)]Man(b1-4)GlcNAc(b1-4)[Fuc(a1-6)]GlcNAc
Outline: as §1

[20] = target: Gal(b1-4)GlcNAc(b1-6)GalNAc
Outline: as §1

[21] = target: Gal3S(b1-4)GlcNAc
Outline: as §1

[22] = target: GalNAc(b1-3)Gal(a1-4)Gal(b1-4)GlcNAc
Outline: as §1

[23] = target: GalNAc(b1-4)GlcNAc
Outline: as §1

[24] = target: GalNAc(b1-4)GlcNAc(b1-3)GalNAc(b1-4)GlcNAc
Outline: as §1

[25] = target: GalNAc(b1-4)GlcNAc6S
Outline: as §1

[26] = target: GalNAc3S(b1-4)[Fuc(a1-3)]GlcNAc
Outline: as §1

[27] = target: GlcA(b1-3)GlcNAc
Outline: as §1

[28] = target: GlcNAc(a1-4)Gal(b1-4)GlcNAc
Outline: as §1

[29] = target: GlcNAc(a1-4)Gal(b1-4)GlcNAc(b1-3)Gal(b1-4)[Fuc(a1-3)]GlcNAc(b1-3)Gal(b1-4)[Fuc(a1-3)]GlcNAc
Outline: as §1

[30] = target: GlcNAc(b1-3)Gal(b1-4)GlcNAc(b1-3)[GlcNAc(b1-3)Gal(b1-4)GlcNAc(b1-3)]GalNAc
Outline: as §1

[31] = target: GlcNAc(b1-3)[GlcNAc(b1-6)]GalNAc
Outline: as §1

[32] = target: GlcNAc(b1-6)GalNAc
Outline: as §1

[33] = target: GlcNAc6S(b1-3)Gal(b1-4)GlcNAc
Outline: as §1

[34] = target: Neu5Ac(a2-3)Gal(b1-3)GalNAc6S
Outline: as §1

[35] = target: Neu5Ac(a2-3)Gal(b1-3)GlcNAc(b1-6)GalNAc
Outline: as §1

[36] = target: Neu5Ac(a2-3)Gal(b1-3)[Neu5Ac(a2-6)]GalNAc
Outline: as §1

[37] = target: Neu5Ac(a2-3)Gal(b1-4)GlcNAc(b1-6)[Gal(b1-3)]GalNAc
Outline: as §1

[38] = target: Neu5Ac(a2-3)Gal(b1-4)[Fuc(a1-3)]GlcNAc(b1-2)Man
Outline: as §1

[39] = target: Neu5Ac(a2-3)Gal(b1-4)[Fuc(a1-3)]GlcNAc(b1-6)[Gal(b1-3)]GalNAc
Outline: as §1

[40] = target: Neu5Ac(a2-6)Gal(b1-4)GlcNAc(b1-2)Man(a1-6)[Man(a1-3)]Man(b1-4)GlcNAc(b1-4)GlcNAc
Outline: as §1

[41] = target: Neu5Ac(a2-6)Gal(b1-4)GlcNAc(b1-2)[Neu5Ac(a2-6)Gal(b1-4)GlcNAc(b1-4)]Man(a1-3)[GlcNAc(b1-4)][Neu5Ac(a2-6)Gal(b1-4)GlcNAc(b1-4)Man(a1-6)]Man(b1-4)GlcNAc(b1-4)GlcNAc
Outline: as §1

[42] = target: Neu5Ac(a2-8)Neu5Ac(a2-3)Gal(b1-4)Glc
Outline: as §1

[43] = target: Neu5Gc(a2-8)Neu5Gc(a2-6)Gal(b1-4)GlcNAc
Outline: as §1

[44] = target: Neu5Gc(b2-6)Gal(b1-4)GlcNAc
Outline: as §1

B1: DC-ASGPR-short (Homo sapiens) (protein)
chain: MTRTYENFQYLENKVKVQGFKNGPLPLQSLLQRLRSGPCHLLLSLGLGLLLLVIICVVGFQNSKFQRDLVTLRTDFSNFTSNTVAEIQALTSQGSSLEETIASLKAEVEGFKQERQAVHSEMLLRVQQLVQDLKKLTCQVATLNNNASTEGTCCPVNWVEHQDSCYWFSHSGMSWAEAEKYCQLKNAHLVVINSREEQNFVQKYLGSAYTWMGLSDPEGAWKWVDGTDYATGFQNWKPGQPDDWQGHGLGGGEDCAHFHPDGRWNDDVCQRPYHWVCEAGLGQTSQESH
[1]
  glycan array binding signal (z-score): 4.65
[2]
  glycan array binding signal (z-score): -0.192
[3]
  glycan array binding signal (z-score): -0.17
[4]
  glycan array binding signal (z-score): -0.263
[5]
  glycan array binding signal (z-score): 0.967
[6]
  glycan array binding signal (z-score): 1.27
[7]
  glycan array binding signal (z-score): 0.335
[8]
  glycan array binding signal (z-score): 3.1
[9]
  glycan array binding signal (z-score): 4.03
[10]
  glycan array binding signal (z-score): -0.28
[11]
  glycan array binding signal (z-score): -0.284
[12]
  glycan array binding signal (z-score): 3.04
[13]
  glycan array binding signal (z-score): -0.217
[14]
  glycan array binding signal (z-score): -0.264
[15]
  glycan array binding signal (z-score): -0.106
[16]
  glycan array binding signal (z-score): -0.282
[17]
  glycan array binding signal (z-score): -0.244
[18]
  glycan array binding signal (z-score): -0.221
[19]
  glycan array binding signal (z-score): -0.198
[20]
  glycan array binding signal (z-score): 3.52
[21]
  glycan array binding signal (z-score): -0.271
[22]
  glycan array binding signal (z-score): 6.36
[23]
  glycan array binding signal (z-score): 4.38
[24]
  glycan array binding signal (z-score): 4.52
[25]
  glycan array binding signal (z-score): 4.1
[26]
  glycan array binding signal (z-score): -0.256
[27]
  glycan array binding signal (z-score): -0.28
[28]
  glycan array binding signal (z-score): -0.273
[29]
  glycan array binding signal (z-score): -0.266
[30]
  glycan array binding signal (z-score): -0.295
[31]
  glycan array binding signal (z-score): -0.234
[32]
  glycan array binding signal (z-score): 4.64
[33]
  glycan array binding signal (z-score): -0.27
[34]
  glycan array binding signal (z-score): -0.279
[35]
  glycan array binding signal (z-score): 5.92
[36]
  glycan array binding signal (z-score): -0.224
[37]
  glycan array binding signal (z-score): -0.283
[38]
  glycan array binding signal (z-score): -0.238
[39]
  glycan array binding signal (z-score): -0.285
[40]
  glycan array binding signal (z-score): -0.288
[41]
  glycan array binding signal (z-score): -0.34
[42]
  glycan array binding signal (z-score): -0.277
[43]
  glycan array binding signal (z-score): -0.279
[44]
  glycan array binding signal (z-score): -0.278
